High-throughput results as filed in PubChem BioAssay.
Sm TGR inh: S. mansoni TGR enzyme inhibition. Potency, µM (highest dose often 114 µM), for inactives: at the highest dose activity change, negative = inhibition, hits mostly inhibitors. 360,000 compounds, 3% hits. Q962Y6. AID 485364. purified TGR, DTNB reduction, TNB absorbance 405 nm; active means well fitted inhibition curve with a large enough effect; inconclusive means small, poorly fitted or top-dose-only effect; inactive means no such curve, though single readings can be large or run the other way; further: potency means the concentration at half of the fitted maximal effect; on the % scale 0 is the no-effect control and ±100 the full control effect; nearly all actives have a fitted effect of over 60% in size
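Kinetic colorimetric format: TGR-catalysed, NADPH-driven DTNB reduction monitored via TNB absorbance. Enzyme dispensed at 20 nM; compound exposure 15 min at room temperature before reaction start.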
SARS PLpro yeast-1: blocks SARS-CoV papain-like protease in a yeast assay; S. cerevisiae expressing SARS-CoV PLpro, growth rescue; Potency, µM (titrated, usually from 32.9 µM), for inactives: at the top dose activity, positive = growth rescue, most hits filed as activators; 330,000 compounds, 0.19% hits; AID 485353; calls by dose curve; further: potency means the concentration at half of the fitted maximal effect; 0% is about no effect; nearly all actives have a fitted effect of over 55% in size
SARS PLpro yeast-2: Rescues yeast growth by inhibiting SARS-CoV PLpro | yeast expressing SARS-CoV PLpro, growth phenotype rescue | calls only | shares compounds with SARS PLpro yeast-1 | 1,000 compounds, 19% hits | AID 652038; call rule not given here
Active calls of the source: *; i = inactive; u = inconclusive; x = not tested or not shown; + = active, no number; [ ] = dose if it differs, or a comment. In the library only some 3% were active in any assay of this set; here they are far more common.

SMILES	Sm TGR inh	SARS PLpro yeast-1	SARS PLpro yeast-2
CCS(=O)(=O)c1ncc(Cl)c(C(=O)Nc2ccc(S(=O)(=O)N3CCCC(C)C3)cc2)n1 (centres undefined)	0.355µM*	12.7%	x
Cc1ccc2c(Sc3ccc(Cl)cc3)c(C(=O)N3CCCCC3)[nH]c2c1	-0.1%	x	x
O=C(NC1CC(=O)N(c2ccc(F)cc2)C1)C1CCCC1 (centres undefined)	1.6%	x	x
COc1cccc(NC(=O)Cn2c(CCC(=O)O)ccc2-c2ccc(C)cc2)c1	-22.4%	u	x
CC(O)CC(=O)NOCc1ccccc1 (centres undefined)	x	u	i
CCC(C)n1c(O)c(/C=N/NC(=O)c2ccncc2)c(=O)[nH]c1=S (centres undefined)	-20.7%	11.2µM*	i
Oc1cccc(C(Nc2nccs2)c2ccc3cccnc3c2O)c1 (centres undefined)	17.8µM*	0.447µM*	+
CN(C(=O)COC(=O)c1nc(Cl)c(Cl)c(Cl)c1Cl)C1CCS(=O)(=O)C1 (centres undefined)	35.5µM*	-0.1%	x
Cc1ccc(CNC(=O)c2cn(C3CCCCC3)c(=O)c3c2c2ccccc2n3C)o1	10µM*	u	+
O=C(O)C(=O)Cc1c[nH]c2ccccc12	44.7µM*	-12.5%	x
COc1ccccc1N1CCN(C2CCCN(Cc3cc(F)cc(F)c3)C2)CC1 (centres undefined)	2.4%	-6.5%	x
COc1ccc(CCNC(=O)CCNC(=O)c2ccc(Br)cc2)cc1OC	-0.5%	u	i
CC(=O)c1ccc(-n2c(CCC(=O)O)ccc2-c2ccc(Cl)cc2)cc1	0.0%	-1.9%	x
CCN(CC(=O)Nc1cc(C)nn1-c1nc(C)cc(C)n1)Cc1ccccc1	-21.8%	u	i
O=c1oc2cc([N+](=O)[O-])ccc2nc1/C=C(O)/C=C/c1ccccc1	35.5µM*	3.1%	x
CCOc1ccc2cc(-c3nnc(Nc4ccccc4F)s3)c(=O)oc2c1	0.4%	x	x
CCCOc1cc(CC(=O)NCc2ccco2)ccc1OC	-19.1%	-1.5%	x
CC(C)Oc1ccc(CNC(=O)Cn2c(=O)oc3ccccc32)cc1	7.9%	3.1%	x
COc1ccccc1-c1nc2n(n1)C(c1ccccc1Cl)C(C(=O)Nc1cccnc1)=C(C)N2 (centres undefined)	14.0%	x	x
Cc1[nH]n(-c2ccccc2)c(=O)c1/C=N\NC(=O)C1COc2ccccc2O1 (centres undefined)	-16.2%	10µM*	i
CCc1nnc(NC(=O)c2cnccn2)s1	4.4%	u	i
Cc1ccc(NC(=O)c2cnn(-c3ccc(C)c(C)c3)c2C2CCN(C(=O)OC(C)(C)C)CC2)c(C)c1	-0.7%	x	x
O=C(O)CN1C(=O)/C(=C/C=C/c2ccccc2)SC1=S	-7.6%	6.3%	x
O=C(COc1ccccc1F)Nc1ccc2nc(SCc3ccccc3)sc2c1	-1.2%	x	x
CC(C)(C)/C(COc1ccccc1[N+](=O)[O-])=N/O	-1.5%	-0.6%	x
SMILES	Sm TGR inh	SARS PLpro yeast-1	SARS PLpro yeast-2
CCCCCCOc1ccc(N2C(=O)CC(N3CCC(C(=O)OCC)CC3)C2=O)cc1 (centres undefined)	3.7%	-26.1%	x
Cc1nc(SC2CC(=O)N(c3ccccc3)C2=O)n[nH]1 (centres undefined)	x	-4.6%	x
CCSc1ncc(Cl)c(C(=O)Nc2ccccc2OC)n1	32.3%	5.0%	x
CCOc1ccccc1/C=N/NC(=O)c1c(C)nc2ccc(Br)cn12	10.6%	-2.6%	x
Cc1ccc(N2C(=O)/C(=C\c3ccco3)SC2=S)cc1	-32.6%	-3.5%	x
COc1cccc(/C=N/NC(=O)C(C)n2nc(C)c([N+](=O)[O-])c2C)c1O (centres undefined)	-8.8%	11.2µM*	i
COc1ccc(Cl)cc1NC(=O)c1sc2nc3n(c(=O)c2c1C)CCC3	-1.6%	x	x
Cc1c(C(=O)Nc2cccc(-c3nc4ccccc4s3)c2)oc2ccccc12	1.3%	x	x
O=C(Nc1ccc(Cl)cc1)c1ccc(-n2cnnc2)cc1	-6.3%	x	x
CCOc1ccccc1CNCc1c(C(=O)O)n(Cc2ccc(F)cc2)c2cc(C)ccc12	-5.5%	x	x
CC(=O)N(CCc1ccccc1C)Cc1cc2cc3c(cc2[nH]c1=O)OCO3	0.9%	11.2µM*	i
Cc1ccc(C(=O)C[n+]2ccc3ccccc3c2)cc1	-2.1%	-3.6%	x
COc1cc(/C=C(\C#N)c2nc3ccccc3[nH]2)ccc1OCc1cccc(C(F)(F)F)c1	2.1%	x	x
FC(F)(F)c1cccc(-c2noc(CN3CCOCC3)n2)c1	-1.0%	11.1%	x
Cc1ccc(C(=O)NC(=S)Nc2ccccc2N2CCCC2)cc1[N+](=O)[O-]	-0.4%	u	+
CCOc1cc(C2C3=C(CCCC3=O)Nc3ccc4ncccc4c32)ccc1O (centres undefined)	-18.6%	0.3%	x
Cc1ccc(Cl)cc1NC(=O)C1CCN(c2nc3ccccc3n3cccc23)CC1	-6.4%	x	x
O=C(c1ccc2c(c1)N(Cc1ccccc1)C(=O)c1ccccc1S2(=O)=O)N1CCOCC1	4.7%	x	x
Cc1cc(C)c(/C=C/c2onc(C)c2S(=O)(=O)N2CCC(C(=O)Nc3ccc(Cl)c(C(F)(F)F)c3)CC2)c(C)c1	-1.8%	x	x
CC(=O)OCC1(C)CN(c2ccccc2)N(C(C)=O)C1=O (centres undefined)	0.0%	0.3%	x
CC1CCN(c2c([N+](=O)[O-])nn(-c3ccc4c(c3)OCCO4)[n+]2[O-])CC1	-1.1%	3.98µM*	i
O=C1CCC(=O)N1c1ccccc1-c1ccccc1	-24.7%	3.5%	x
O=C(NCc1ccccc1)c1nc(S(=O)(=O)Cc2ccccc2)ncc1Cl	8.91µM*	-12.8%	x
CC(C)CN(CCOc1cccc(N2C(=O)C3=C(CCCC3)C2=O)c1)CC(C)C	0.2%	-4.1%	x
Cc1ccc(N=C2NC(=O)/C(=C\c3cccs3)S2)cc1C	-8.5%	u	i
SMILES	Sm TGR inh	SARS PLpro yeast-1	SARS PLpro yeast-2
Cc1ccc(CONC(=O)c2cccc([N+](=O)[O-])c2)cc1	-23.4%	-5.7%	x
CCn1c(C)c(C)c2cc(C(=O)NCCc3ccco3)ccc21	u	-29.4%	x
CC1(C)CC(NC(=O)Nc2ccc([N+](=O)[O-])cc2)CC(C)(C)N1	-9.8%	-0.6%	x
COc1ccc(CCNC(=O)Cn2nnc(-c3ccccc3F)n2)cc1OC	1.3%	u	i
Cc1cccc(NC(=O)CN2c3ccccc3S(=O)(=O)c3ccccc32)c1C	-13.0%	x	x
Cc1ccc(Nc2c(-c3ccco3)nc3nc(C)cc(C)n23)cc1	31.6µM*	-8.0%	x
Cc1nc2ccc(S(=O)(=O)N(CC(=O)Nc3ccc(Cl)cc3)Cc3ccccc3)cc2s1	0.4%	x	x
COc1ccc(N(C(=O)c2ccco2)S(=O)(=O)c2cccs2)cc1	u	-3.3%	x
O=C(NN1C(=O)/C(=C/c2ccc(O)c(O)c2)SC1=S)c1ccccc1	6.3%	u	i
CN(C(=O)COC(=O)c1ccc(C(C)(C)C)cc1)C1CCS(=O)(=O)C1 (centres undefined)	0.0%	0.9%	x
COc1cc(C2C3=C(CCCC3=O)Nc3ccc4ncccc4c32)ccc1O (centres undefined)	-8.3%	-0.3%	x
Cc1cccc(NC(=S)N/C(=N/S(=O)(=O)c2ccccc2)c2ccccc2)c1	u	-3.5%	x
CN(Cc1ccccc1F)c1nc(-c2cccnc2)nc2ccccc12	-0.3%	-12.5%	x
COc1cc(C2/C(=C(\O)c3ccc4c(c3)OCCO4)C(=O)C(=O)N2Cc2ccco2)ccc1O (centres undefined)	45.3%	-4.1%	x
CCn1nc(-c2ccccc2)c(-c2ccccc2)c(C(=O)Nc2nc(C)c(C(C)=O)s2)c1=O	1.2%	x	x
